In PubChem BioAssay (NCI) one finds growth data, which are given here for 13 molecules.

What all share (test): NCI-60 one-dose screen, 48 h (100 = growth as untreated, 0 = no growth, -100 = all killed)
Holding throughout (conditions): 10 µM unless noted

Test [1] relates to NCI-H23 lung.
The subject of test [2] is NCI-H226 lung.
Test [3] relates to NCI-H322M lung.
Test [4] has as its system HOP-62 NSCLC.
Test [5] has as its system NCI-H460 lung.
In test [6] the test system is HOP-92 NSCLC.
In test [7] the test system is NCI-H522 lung.
Test [8] has as its system A549/ATCC NSCLC.
Test [9] has as its system 786-0 renal.
Test [10] deals with COLO 205 colon.
Test [11] deals with DU-145 prostate.
For test [12], the system named is K-562 leukemia.
For test [13], the system named is MALME-3M melanoma.
The test system of test [14] is MDA-MB-231 breast.
For test [15], the system named is RXF 393 renal.
Test [16] concerns SF-268 CNS.
Test [17] has as its system SF-295 CNS.
For test [18], the system named is SF-539 CNS.
The test system of test [19] is UACC-257 melanoma.
Test [20] has as its system M14 melanoma.

The panel holds about 83,000 compounds, 20% with a hit somewhere; the sample as a whole holds those more often.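 Each cell line was grown in a 96-well plate and treated with one concentration of compound for 48 hours. Values below 10 were considered active.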 A number with no mark means an inactive call. Activity calls are given as the source filed them.

As for `CCCCN(CCCC)C(=N)c1ccnc2ccccc12`, the growth in test [1] was 108%; in [2] it was 116%; in [3], 110%; in [4] it was 119%; in test [5], 108%; in test [6], 96.4%. The growth in test [7] was 102%; in test [8], 96.7%; in test [9], 115%; in test [10], 125%; in test [11] it was 117%; in test [12], 110%. Besides, the growth was 98.8% in [13]; 119% in [14]; 127% in test [15]; 103% in test [16]; 93.8% in [17]; 113% in test [18]. Besides, the figures for the growth in test [19] and in test [20] were 66.2% and 110%, respectively.

For `CC(=O)c1cc2c(N)c(C(=O)Nc3cccc4c3OCCO4)sc2nc1C`, the growth is 96% in test [1]; 88.9% in test [2]; 100% in test [3]; 80.7% in test [4]; 82.1% in test [5]; 99.2% in test [6]. For the same molecule, the growth in [7] is 67.7%; in test [8] it was 71.4%; in test [9], 97.9%; in test [10], 86.6%; in [11] it was 104%; in [12], 74.7%. Besides, the growth in test [13] was 101%; in [14], 100%; in test [15], 99.2%; in [16], 96.3%; in test [17], 92.8%; in test [18], 100%. Also, the growth is 99.5% in [19] and 94.4% in test [20].

Take `CC1(c2ccc(Cl)cc2)OC(=O)CC(=O)O1`: the growth is 95.9% in [1]; 104% in test [2]; 109% in test [3]; 102% in [4]; 110% in [5]; 103% in [6]. Besides, the growth is 90.1% in [7]; 99.1% in [8]; 111% in [9]; 109% in test [10]; 108% in [11]; 113% in test [12]. Further, the growth was 89% in test [13]; 98.2% in test [14]; 113% in test [15]; 100% in test [16]; 120% in test [17]; 102% in test [18]. Further, the growth in [19] is 109%; in [20] it was 101%.

On to `C=C[C@@H]1C[C@@H]2Cc3cc(F)ccc3N1O2`, for which the growth in [1] was 103%; in test [2], 120%; in test [3], 137%; in test [4], 102%; in [5] it was 112%; in test [6], 105%. For the same molecule, the growth is 98.7% in [7]; 95.3% in test [8]; 111% in [9]; 123% in test [10]; 112% in [11]; 95.7% in test [12]. In addition, the growth in test [13] was 170%; in test [14] it was 112%; in test [15], 115%; in test [16] it was 106%; in [17], 112%; in test [18], 107%. In addition, the figures for the growth in test [19] and in [20] were 93.8% and 120%, respectively.

`Cc1ccc(S(=O)(=O)Nc2c(Br)cc(Br)cc2C(N)=O)cc1`: the growth in test [1] was 96%; in test [2], 102%; in [3] it was 88.4%; in test [4], 109%; in test [5], 105%; in [6], 94.4%. Also, the growth in [7] was 115%; in test [8] it was 117%; in test [9], 101%; in [10], 103%; in [11], 113%; in test [12], 119%. Also, the growth in test [13] is 87.4%; in test [14] it was 103%; in test [15], 93.1%; in test [16], 109%; in test [17], 97.3%; in test [18], 101%. In addition, the growth is 107% in test [19] and 94.5% in test [20].

Turning to `COc1ccc(CCNC2=CC(=O)CCC2)cc1OC`, the growth in test [1] is 92.5%; in test [2] it was 95%; in test [3], 110%; in [4] it was 104%; in test [5], 111%; in [6] it was 92.8%. Moreover, the growth is 102% in test [7]; 105% in test [8]; 107% in test [9]; 103% in [10]; 124% in [11]; 95.3% in [12]. Also, the growth was 92.2% in test [13]; 104% in [14]; 119% in test [15]; 104% in test [16]; 104% in test [17]; 106% in test [18]. Besides, the figures for the growth in test [19] and in [20] were 117% and 104%, respectively.

As for `CC(NNC(C)c1ccccc1)c1ccccc1` (stereo not given), the growth is 103% in [1]; 98.8% in test [2]; 122% in test [3]; 105% in test [4]; 106% in test [5]; 96.4% in test [6]. For the same molecule, the growth in [7] was 93.9%; in [8], 104%; in test [9] it was 109%; in test [10], 105%; in test [11] it was 110%; in [12], 114%. The growth is 123% in [13]; 113% in [14]; 116% in test [15]; 109% in [16]; 111% in test [17]; 101% in test [18]. Moreover, the growth is 109% in test [19] and 101% in test [20].

On to `N=C(N)c1ccc(-c2ccc(-c3ccc4ccccc4c3)s2)cc1`, for which the growth in test [1] was 88.7%; in test [2] it was 96.7%; in test [3] it was 97%; in [4] it was 97.6%; in test [5], 99.7%; in [6] it was 79.3%. Moreover, the growth in test [7] is 104%; in test [8], 71.5%; in [9], 95%; in test [10], 97.9%; in test [11], 99.6%; in [12], 1.51% (active). Besides, the growth in [13] is 105%; in test [14], 95.4%; in test [15], 61.6%; in [16], 94.7%; in test [17], 102%; in test [18], 97%. Also, the results for the growth in test [19] and in test [20] were 106% and 99.6%, respectively.

As to `CC1CCC(C)N(C)C1` (stereo not given), the growth in [1] was 104%; in test [2] it was 101%; in test [3], 100%; in test [4], 107%; in [5], 109%; in test [6], 84.4%. Moreover, the growth in [7] is 104%; in test [8], 103%; in test [9], 94.4%; in test [10], 110%; in test [11], 122%; in [12], 98.9%. The growth in test [13] is 101%; in [14], 98.2%; in test [15], 100%; in test [16], 108%; in test [17], 116%; in [18], 103%. The growth in test [19] is 105%; in test [20], 96.8%.

Turning to `C=C(C)[C@@H]1C[C@@H]2Cc3ccc(Cl)c(C)c3N1O2`, the growth in [1] was 97.4%; in test [2] it was 107%; in test [3], 108%; in test [4], 98%; in test [5], 106%; in test [6], 77.5%. Also, the growth was 84.8% in test [7]; 89.9% in [8]; 98.5% in [9]; 112% in test [10]; 97.3% in test [11]; 91.3% in [12]. The growth in test [13] is 120%; in test [14] it was 91.5%; in test [15], 99.4%; in test [16], 96.8%; in test [17] it was 95.4%; in test [18] it was 90.8%. Moreover, the growth in test [19] is 90%; in test [20], 105%.

For `COc1ccc(S(=O)(=O)n2cc(C(=O)C(=O)Nc3ccncc3)c3ccccc32)cc1F`, the growth in test [1] was 65.2%; in [2], 82.9%; in test [3] it was 88.6%; in [4], 61.4%; in test [5], 69.5%; in [6] it was 62.1%. In addition, the growth in test [7] was 65.3%; in test [8] it was 71%; in [9], 84.7%; in test [10], 94%; in [11] it was 86.4%; in test [12], 58.8%. The growth was 76.4% in test [13]; 57.1% in test [14]; 90.9% in [15]; 81.7% in [16]; 43.2% in test [17]; 69.1% in test [18]. The values for the growth in test [19] and in test [20] were 105% and 93.2%, respectively.

In the case of `COC(=O)C(Sc1ccc(Cl)cc1)C1SC(=S)N(Cc2ccccc2)C1=O` (stereo not given), the growth was 97.3% in [1]; 116% in test [2]; 105% in test [3]; 95.1% in [4]; 107% in test [5]; 104% in [6]. Further, the growth in test [7] is 96.7%; in test [8] it was 98.2%; in test [9], 103%; in [10], 117%; in [11], 102%; in test [12] it was 44%. The growth in test [13] was 98.9%; in test [14], 98.9%; in test [15], 106%; in test [16] it was 87.7%; in [17], 75.6%; in [18] it was 109%. For the same molecule, the growth in test [19] is 92.2%; in [20], 100%.

Take `CCCCCCCCCCCC(=O)NCCC[N+](C)(C)CC(=O)[O-]`: the growth in test [1] was 93.2%; in [2] it was 93.8%; in [3], 96.6%; in test [4], 97.3%; in test [5], 104%; in test [6], 79.1%. In addition, the growth was 80% in [7]; 105% in test [8]; 93.5% in test [9]; 88.7% in test [10]; 101% in [11]; 83.3% in test [12]. Moreover, the growth is 108% in test [13]; 90.5% in test [14]; 77.2% in test [15]; 85.5% in [16]; 101% in test [17]; 94.3% in [18]. The growth in test [19] is 98.3%; in test [20] it was 98.6%.
